Data published in PubChem BioAssay AID743099 (Vanderbilt Specialized Chemistry Center, 2013).
Active and inactive are the calls of the source. The rule behind the calls is not given here.

target: Muscarinic acetylcholine receptor M2 (Homo sapiens) (UniProt P08172); experiment: human M2 receptor modulation in M5 NAM selectivity check, counter-screen for M5 NAM project, cell-based, CHO-K1 hM2/Gqi5, Fluo-4 calcium flux, ACh EC20 (AID 743099); details: series mostly up to 30 µM; % max ACh response: at the top concentration
Sequence (P08172 whole entry, looked up): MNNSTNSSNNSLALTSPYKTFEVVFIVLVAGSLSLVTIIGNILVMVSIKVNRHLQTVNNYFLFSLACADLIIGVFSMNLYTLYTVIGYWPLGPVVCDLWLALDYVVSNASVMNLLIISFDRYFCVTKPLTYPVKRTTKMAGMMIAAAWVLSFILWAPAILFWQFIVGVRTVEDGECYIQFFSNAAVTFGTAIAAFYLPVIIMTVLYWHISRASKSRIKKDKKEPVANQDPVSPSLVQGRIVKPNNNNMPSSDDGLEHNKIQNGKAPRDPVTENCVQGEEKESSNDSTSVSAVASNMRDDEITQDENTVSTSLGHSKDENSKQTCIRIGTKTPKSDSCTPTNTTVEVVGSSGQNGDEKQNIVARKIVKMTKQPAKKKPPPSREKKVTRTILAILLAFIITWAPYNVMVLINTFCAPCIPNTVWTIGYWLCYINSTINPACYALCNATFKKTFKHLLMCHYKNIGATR

Row | SMILES | % max ACh response
1 | O=C(c1ccc(F)cc1)N1CCN2C(=O)c3ccccc3C12c1ccccc1 (stereo not given) | 77.1 (inactive)
2 | O=C(c1cc(F)cc(F)c1)N1CCN2C(=O)c3ccccc3C12c1ccc(Cl)cc1 (stereo not given) | 79.1 (inactive)
3 | O=C(c1ccc(F)c(F)c1)N1CCN2C(=O)c3ccccc3[C@@]12c1ccc(Cl)cc1 | 83.3 (inactive)
4 | O=C(c1ccc(F)c(F)c1)N1CCN2C(=O)c3ccccc3C12c1ccccc1 (stereo not given) | 80.5 (inactive)
5 | O=C(c1ccc(F)c(F)c1)N1CCN2C(=O)c3ccccc3C12c1ccc(Cl)cc1 (stereo not given) | 83.7 (inactive)
